From PubChem BioAssay AID602329 (Broad Institute, 2012)
The whole screen tested about 360,000 compounds, of which about 510 (0.14%) were called active. What follows is part of a selection rich in actives, with near analogues and random picks from the rest. Unmarked numbers belong to inactive results.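 How the source made its calls: active means mean normalized replicate activity at least 40 and at least half of replicates scoring 40 or more; inconclusive means only one of the two criteria met; inactive means mean below 40 and under half of replicates reaching 40.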

The molecules below were run against DNA repair and recombination protein RAD54-like (Homo sapiens) (UniProt Q92698) (assay: RAD54 Holliday junction migration blockers – biochemical, fluorescence, single point, primary screen (AID 602329;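 further: 0% = median of neutral control wells and 100% = median of positive control wells; inhibitors cause a drop in the FAM fluorescence signal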)). Settings: RAD54 Holliday junction branch migration, FAM/BHQ fluorescence; at 10.4 µM; hits give high values.
Chain of DNA repair and recombination protein RAD54-like (Homo sapiens) (Q92698 whole entry, looked up): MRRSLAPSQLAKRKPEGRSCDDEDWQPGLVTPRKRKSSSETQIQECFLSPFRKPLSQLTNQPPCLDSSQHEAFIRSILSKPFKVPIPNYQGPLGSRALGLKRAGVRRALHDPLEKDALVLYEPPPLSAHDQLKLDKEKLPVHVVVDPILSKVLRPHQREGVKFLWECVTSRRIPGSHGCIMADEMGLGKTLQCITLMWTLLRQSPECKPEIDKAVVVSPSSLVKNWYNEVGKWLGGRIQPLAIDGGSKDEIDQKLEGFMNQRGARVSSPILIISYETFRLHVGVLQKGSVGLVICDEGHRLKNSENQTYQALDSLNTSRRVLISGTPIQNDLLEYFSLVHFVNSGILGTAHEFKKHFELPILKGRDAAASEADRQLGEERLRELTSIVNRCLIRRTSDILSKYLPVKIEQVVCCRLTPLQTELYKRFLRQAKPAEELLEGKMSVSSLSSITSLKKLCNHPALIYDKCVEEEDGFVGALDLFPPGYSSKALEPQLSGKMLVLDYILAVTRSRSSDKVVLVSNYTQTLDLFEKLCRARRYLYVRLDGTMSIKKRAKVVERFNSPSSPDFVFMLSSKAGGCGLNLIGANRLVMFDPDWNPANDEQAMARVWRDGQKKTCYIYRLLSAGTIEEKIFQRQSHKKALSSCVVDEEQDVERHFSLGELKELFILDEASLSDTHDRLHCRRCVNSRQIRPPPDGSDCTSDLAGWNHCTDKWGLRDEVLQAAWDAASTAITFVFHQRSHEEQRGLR

SMILES	inhibition
CC(C)NC(=O)Nc1ccc2c(c1)C(=O)N([C@@H](C)CO)C[C@@H](C)[C@H](CN(C)Cc1ccc(-c3ccccc3)cc1)O2	20.7%
CCCC#Cc1ccc2c(c1)O[C@H](CN(C)C(=O)c1ccncc1)[C@H](C)CN([C@H](C)CO)S2(=O)=O	12.3%
CCCC#Cc1cnc2c(c1)C(=O)N([C@H](C)CO)C[C@@H](C)[C@@H](CN(C)C(=O)Nc1ccccc1F)O2	-0.939%
Cc1cc(C(=O)Nc2cccc3c2O[C@@H](CN(C)C(=O)Nc2ccc4c(c2)OCO4)[C@H](C)CN([C@@H](C)CO)C3=O)n(C)n1	14.9%
C[C@@H]1CN([C@@H](C)CO)C(=O)c2cc(NS(=O)(=O)c3ccccc3)ccc2O[C@@H](C)CCCCO[C@H]1CN(C)C(=O)C1CCCCC1	-16.2%
COCC(=O)Nc1ccc2c(c1)[C@@H]1C[C@@H](CC(=O)N3CCN(C)CC3)O[C@H](CO)[C@@H]1O2	7.82%
CCCNC(=O)N(C)C[C@@H]1Oc2ncc(-c3cccc(C#N)c3)cc2C(=O)N([C@@H](C)CO)C[C@H]1C	7.71%
CCNC(=O)C[C@@H]1CC[C@@H]2[C@H](COC[C@H](O)CN2S(=O)(=O)c2ccc(Oc3ccccc3)cc2)O1	-6.18%
Cc1ccc(S(=O)(=O)Nc2ccc3c(c2)C(=O)N([C@H](C)CO)C[C@H](C)[C@@H](CN(C)S(=O)(=O)c2cn(C)cn2)OCCCC[C@H](C)O3)cc1	1.15%
C[C@H]1CN([C@@H](C)CO)C(=O)c2cc(NC(=O)C3CC3)ccc2O[C@@H]1CN(C)S(=O)(=O)c1cn(C)cn1	-0.446%
CO[C@H]1CN(C)C(=O)c2cc(NC(=O)C3CC3)ccc2OC[C@H](C)N(CC2CCCC2)C[C@@H]1C	-8.31%
COc1ccc(S(=O)(=O)N2CCOCC2)cc1NC(=O)c1ccc(OCC(C)C)c(OC)c1	3.95%
O=C(COC(=O)CCCN1C(=O)c2cccc3cccc(c23)C1=O)NC1CCS(=O)(=O)C1 (stereo unspecified)	-5.27%
C[C@@H]1CN([C@@H](C)CO)C(=O)c2cc(NC(=O)CCN3CCOCC3)ccc2O[C@@H]1CN(C)S(=O)(=O)c1ccccc1	5.08%
CC(OC(=O)c1ccc(S(=O)(=O)N2CCOCC2)cc1)c1ccccc1 (stereo unspecified)	0.166%
CO[C@H]1CC[C@@H]2CCOc3c(C#N)cccc3C(=O)N(C)CCCC(=O)N(C)C[C@@H]1O2	-6.75%
C[C@@H]1CCCCO[C@@H](CN(C)C(=O)NC2CCCCC2)[C@H](C)CN([C@H](C)CO)C(=O)c2cc(NC(=O)c3ccccc3)ccc2O1	-0.448%
Cc1ccc(S(=O)(=O)c2cc3c(=O)n4cccc(C)c4nc3n(CCc3ccccc3)c2=N)cc1C	0.033%
CCCNC(=O)Nc1ccc2c(c1)C(=O)N(C)C[C@H](OC)[C@H](C)CN(Cc1ccncc1)[C@H](C)CO2	3.54%
CCN(CC)CCCNC(=O)c1cc2c(=O)[nH]c3ccc(C)cc3c2s1	51.5% (active)
O=C(NCCCN1CCOCC1)c1cc(-c2cccc(O)c2)on1	10.7%
C#CCOCCOCCOCCNc1nc(N2CCN(C(=O)[C@H](CO)n3cc([C@@H](N)C(C)C)nn3)CC2)nc(N2CCN(C(=O)[C@H](CCC(=O)O)n3cc([C@@H](N)[C@H](C)CC)nn3)CC2)n1	-7.97%

SMILES	inhibition
CO[C@H]1CN(C)C(=O)c2ccc(NC(=O)C3CCOCC3)cc2OC[C@H](C)NC[C@H]1C	-0.243%
Cc1cc(C)c2nc3nc(C)cc(C)c3c(N)c2c1	96% (active)
Cc1noc(C)c1NC(=O)N(C)C[C@H]1Oc2ccc(NS(=O)(=O)c3ccc(Cl)cc3)cc2CC(=O)N([C@H](C)CO)C[C@@H]1C	-4.2%
CNC[C@H]1OCCCC[C@@H](C)Oc2ccc(NC(=O)c3ccccc3)cc2C(=O)N([C@@H](C)CO)C[C@H]1C	6.8%
Clc1ccc2nc(-c3ccccc3)nc(C(Cl)Cl)c2c1	-6.9%
CC(C)NC(=O)N(C)C[C@H]1OCCCC[C@H](C)Oc2ccc(NC(=O)Nc3ccc4c(c3)OCO4)cc2C(=O)N([C@H](C)CO)C[C@@H]1C	-0.838%
C[C@H](CO)N1C[C@H](C)[C@H](CN(C)C)Oc2ncc(-c3ccncc3)cc2C1=O	8.42%
C[C@@H](NC(=O)C[C@H]1C[C@H]2c3cc(NC(=O)C4CCOCC4)ccc3O[C@H]2[C@@H](CO)O1)c1ccccc1	-0.474%
COc1ccccc1-c1ccc2n(c1=O)C[C@H]1[C@H](CO)[C@@H](C(=O)N[C@@H](C)c3ccccc3)[C@@H]2N1C	-1.98%
COc1ccc(NC(=O)Nc2ccc3c(c2)C(=O)N([C@H](C)CO)C[C@@H](C)[C@H](CN(C)Cc2ccccc2)O3)cc1	22.5%
Cc1cc2oc3ccc(NCCC4CCCN4C)cc3c(=O)c2cc1C (stereo unspecified)	102% (active)
CCn1c(=N)c(C(=O)NCCCOC)cc2c(=O)n3cccc(C)c3nc21	50.9% (active)
CO[C@@H]1CN(C)C(=O)c2cc(NS(=O)(=O)CC(F)(F)F)ccc2OC[C@@H](C)N(Cc2ccccn2)C[C@H]1C	-9.64%
CN1CCN(C(=O)C[C@H]2C[C@H]3c4cc(NC(=O)C5CCC5)ccc4O[C@H]3[C@H](CO)O2)CC1	6.76%
C[C@@H]1CCCCO[C@@H](CN(C)C(=O)c2ccccc2)[C@@H](C)CN([C@@H](C)CO)C(=O)c2cc(NS(=O)(=O)c3ccccc3)ccc2O1	-0.712%
COc1cccc(C#Cc2ccc([C@H]3[C@@H](CO)N(C(=O)c4ccccn4)[C@H]3C#N)cc2)c1	-3.06%
CC(C)C(=O)Nc1ccc2c(c1)C(=O)N(C)[C@H]1CC[C@H](CC(=O)NCc3ccc(F)cc3)O[C@H]1CO2	7.1%
C[N+](C)(CCCCCC[N+](C)(C)CCCN1C(=O)c2cccc3cccc(c23)C1=O)CCCN1C(=O)c2cccc3cccc(c23)C1=O	115% (active)
CCC(=O)Nc1ccc2c(c1)C(=O)N(C)C[C@H](OC)[C@@H](C)CN(Cc1cccnc1)[C@H](C)CO2	-1.44%
Cc1ccccc1-c1ccc2c(c1)O[C@@H](CN(C)Cc1ccc(C(=O)O)cc1)[C@H](C)CN([C@H](C)CO)S2(=O)=O	0.48%
CN1C(=O)c2cc(NS(=O)(=O)c3ccc(Cl)cc3)ccc2OC[C@@H]2O[C@H](CC(=O)O)CC[C@@H]21	-1.23%
Cc1ccc(S(=O)(=O)Nc2ccc3c(c2)C(=O)N([C@@H](C)CO)C[C@H](C)[C@@H](CN(C)C(=O)Nc2ccc(F)cc2)OCCCC[C@H](C)O3)cc1	8.58%

SMILES	inhibition
CCCNC(=O)[C@H]1[C@H](CO)[C@H]2Cn3c(cccc3=O)[C@H]2N1Cc1ccccc1Cl	-3.26%
C[C@@H]1CN([C@@H](C)CO)C(=O)c2cccc(NS(=O)(=O)c3ccccc3)c2O[C@@H]1CN(C)S(=O)(=O)c1ccc(F)cc1	-8.79%
COc1ccc(NC(=O)Nc2ccc3c(c2)CC(=O)N([C@@H](C)CO)C[C@@H](C)[C@@H](CN(C)Cc2ccc(Cl)c(Cl)c2)O3)cc1	12.1%
C[C@@H](NC(=O)C[C@H]1CC[C@H](NS(=O)(=O)c2cccc(F)c2)[C@H](CO)O1)c1ccccc1	0.335%
CN1CCN(CCCNC(=O)c2cc3c(=O)oc4ccccc4c3s2)CC1	55.7% (active)
C[C@H]1CN([C@@H](C)CO)C(=O)c2cc(C#CCN(C)C)cnc2O[C@H]1CN(C)C(=O)Cc1ccccc1	3.35%
C[C@H](O)C#Cc1cnc2c(c1)C(=O)N([C@H](C)CO)C[C@@H](C)[C@@H](CN(C)C(=O)Nc1ccc(C(F)(F)F)cc1)O2	-3.33%
COCc1cn(CC[C@@H]2CC[C@@H](NC(=O)Nc3ccc(C(F)(F)F)cc3)[C@H](CO)O2)nn1	-5.23%
O=C(C[C@@H]1C=C[C@@H](NC(=O)c2cccnc2)[C@H](CO)O1)NCCN1CCCCC1	0.617%
Cc1ccc(S(=O)(=O)N(C)C[C@H]2OCCCC[C@H](C)Oc3ccc(NS(=O)(=O)c4c(C)noc4C)cc3C(=O)N([C@H](C)CO)C[C@@H]2C)cc1	3.91%
O=C(Nc1cc(F)ccc1F)N1C[C@H]2[C@@H](c3ccccc31)[C@@H](CO)N2C(=O)c1ccccc1	8.71%
C#Cc1ccc([C@H]2C=C(C(=O)O)O[C@@H](OCC)[C@@H]2CCCO)cc1	-9.94%
C[C@@H]1CN([C@@H](C)CO)C(=O)c2cc(NC(=O)Nc3ccc(C(F)(F)F)cc3)ccc2O[C@@H](C)CCCCO[C@H]1CN(C)C(=O)c1ccccc1	-3.03%
Cc1noc(C)c1NC(=O)Nc1ccc2c(c1)C(=O)N([C@H](C)CO)C[C@@H](C)[C@@H](CN(C)C(=O)NC(C)C)O2	8.07%
O=C1c2ccccc2C(=O)c2c1cccc2N1CCN(CCO)CC1	84.2% (active)
CC(=O)Nc1cc(-c2ccc(N3CCN(C)CC3)cc2)cn2c(-c3ccc(F)cc3)cnc12	36.5%
O=C(Nc1ccc(F)cc1)N1CCCCN2[C@H](CO)[C@H](c3ccc(-c4ccncc4)cc3)[C@@H]2C1	-8.07%
C/C=C/c1ccc([C@@H]2[C@@H](CO)N(C(=O)CC)[C@H]2CN(C)C(=O)C2CC2)cc1	-7.87%
NC(N)=Nc1nc(-c2ccccc2)c2cc(Cl)ccc2n1	58.9% (active)
COC(=O)C[C@H]1CC[C@H]2[C@H](COc3ccc(NC(=O)C4CC4)cc3C(=O)N2C)O1	-2.57%
COc1ccc(CN(C)C[C@@H]2Oc3ccc(NC(=O)Nc4ccc(OC)cc4)cc3C(=O)N([C@H](C)CO)C[C@H]2C)cc1	67.3% (active)
CC(=O)N(C)C[C@H]1Oc2cc(C#Cc3ccccc3F)ccc2S(=O)(=O)N([C@H](C)CO)C[C@@H]1C	2%
